# Out of some 48,000 compounds screened, about 13,000 (27%) showed an effect of 50% or more. The list shows a part of the results.
# System: Wolbachia pipientis
# Experiment: Anti-Wolbachia Cell-Based Screen
# Assay type: functional
# Design: scale not given: in the data most compounds retested in dose-response had high values
# Conditions: 5 µM
row,Structure (SMILES),Percent Effect [%]
1,CCc1c(O)nc(SCC(=O)N(CC)CC)n(C(C)CC)c1=O (stereo unspecified),-0.2531
2,CNc1cncc(C2CCCN(S(C)(=O)=O)C2)n1 (stereo unspecified),-7.969
3,CCCS(=O)(=O)N1CCC2(CCCC(=O)N2C)CC1,-27.87
4,Cc1cc(N2CCCC(O)CC2)n2nc(C)c(C)c2n1 (stereo unspecified),-2.095
5,CN(C)c1ncccc1CNS(=O)(=O)c1ccc(F)cc1F,106.1
6,CC(C)(C)c1nc(CN2CCCC2c2nnc3ccccn23)no1 (stereo unspecified),104.6
7,CC(c1nc(C2CC2)no1)N1CCN(Cc2noc(C3CC3)n2)CC1 (stereo unspecified),103.7
8,CCCS(=O)(=O)N(C)C(=O)CCc1ccsc1,-1.511
9,COc1ccc(F)c(-c2cc(C)nc(N)n2)c1,-7.785
10,CCOc1ncccc1C(=O)N1CCCC(c2nccn2CCOC)C1 (stereo unspecified),-5.342
11,CCS(=O)(=O)N1Cc2nccn2CC(Cn2nc(C)nc2C)C1 (stereo unspecified),6.553
12,CCN(CC)S(=O)(=O)CCNc1ncnc2cc(F)c(F)cc12,0.3954
13,Cc1nc(C)n(CC2CCCN2Cc2nc(C3CC3)no2)n1 (stereo unspecified),2.651
14,CCc1nc(CN(C)C2CCN(CC(=O)N3CCOCC3)C2)no1 (stereo unspecified),114.4
15,COCCCN1CCC(NC(=O)C(C)C)CC1,12.3
16,COCCOc1ccc(NC(=O)N(CCCO)CC(C)(C)C)cn1,7.116
17,COc1ccc(CN2C[C@@H](CN(C)CCO)[C@@H](CO)C2)cc1Cl,-12.8
18,Cc1noc(C)c1CNC(=O)N1CCC(NS(C)(=O)=O)CC1,-20.1
19,Cc1noc(C)c1CN1CCCC1c1nnc2ccccn12 (stereo unspecified),107.8
20,CCN1CCC(NC(=O)Cc2csc(C(C)(C)C)n2)CC1,4.843
21,Cc1csc(N2CCCN(C(=O)c3nccnc3N)CC2)n1,0.5076
22,Cc1cc2nc(CO[C@H]3CN(CC4CC4)C[C@H]3F)[nH]c2cc1C,-2.135
23,COc1ccccc1N1CC(NC(=O)Cn2cc(C(C)C)nn2)CC1=O (stereo unspecified),82.88
24,CN(C)C1CCN(C(=O)NCc2ccc(Cn3cncn3)cc2)CC1,-7.697
25,CCCS(=O)(=O)N1C[C@@H](Oc2ccccn2)[C@H]2OCCC[C@H]21.O=C(O)C(F)(F)F,4.768
26,C[C@H](NC(=O)c1cccc(CCC(C)(C)O)c1)C(N)=O,-11.41

row,Structure (SMILES),Percent Effect [%]
1,CSCCCN1CCn2nc(CNC(=O)N(C)C)cc2C1,-17.64
2,CN1C(=O)CC2(CCN(S(=O)(=O)N(C)C)CC2)c2ccccc21,-6.476
3,CCn1ncnc1C(C)Nc1cc(C)c2ccc(SC)cc2n1 (stereo unspecified),-5.818
4,CCN(CC)C(=O)CN(C)Cc1nc2c(cnn2C)c(=O)[nH]1,2.851
5,Cc1nc(O)cc(CN2C[C@H](NC(=O)C3CCC3)[C@@H](C3CC3)C2)n1,-31.53
6,Cc1nc(-c2cccc(N3CCC(NC4CCSC4)CC3)c2)cs1 (stereo unspecified),-11.84
7,CN(C)[C@@H]1CCN(S(=O)(=O)C2CC2)[C@H]1Cc1ccccc1.O=C(O)C(F)(F)F,106
8,Fc1ccc(-c2nnc(CN3CCCC3Cn3cccn3)o2)cc1 (stereo unspecified),88.78
9,Cc1ccc(C)c(CN2C[C@H]3CC[C@@H]2CN(C(=O)c2cccnc2)C3)c1,3.177
10,Cc1cc(N(C)C)cc(C2CCN(S(=O)(=O)c3cccnc3)C2)n1 (stereo unspecified),129.7
11,CCCN1CCCn2c(nc(CNC(=O)c3nccn3C)cc2=O)C1.O=C(O)C(F)(F)F,-4.018
12,CCC(=O)N1CCC2(CC1)CC(CC(N)=O)c1ccc(F)cc12 (stereo unspecified),3.39
13,CN(c1ccc(F)c(F)c1)S(=O)(=O)c1cc(C(=O)O)cs1,2.683
14,COC(=O)c1ccc2ccn(CC3CCNC3)c(=O)c2c1 (stereo unspecified),-6.108
15,COCCN1CCN(C(=O)C2CC=CC2)Cc2cccnc21,-8.576
16,O=C1C(N2CCN(c3ccc(O)cc3)CC2)CCN1C1CCOCC1 (stereo unspecified),-11.86
17,Cc1nn(C(C)(C)C)c(=O)n1CC(=O)NCC(F)(F)F,1.676
18,O=C(c1cncc(N2CCC(O)(CO)CC2)n1)N1CCCC1,-6.183
19,O=C(NC1CC1)C1CCN(Cn2nc(-c3ccccc3)oc2=O)CC1,10.01
20,O=C1CCC(C(=O)N2CCOC(Cc3cccc4ccccc34)C2)=NN1 (stereo unspecified),-9.724
21,Cc1csc2c(=O)n3c(nc12)CCN(C(=O)c1ccnn1C)CC3,126.7
22,c1ccc(OCCCn2ccnc2-c2cn(C3CCNCC3)nn2)cc1,87.94
23,O=C(c1ccno1)N1CCOC[C@H](Oc2ccccc2)C1,-14.73
24,Cc1ccsc1C(=O)N1CC(C(=O)NCC2CC2)C2(CCOCC2)C1 (stereo unspecified),12.17
25,CCc1ccc(C2CCCN2C(=O)CNC(=O)CCC(C)C)o1 (stereo unspecified),9.018
26,Fc1cnc(NCC2Cn3nnc(-c4ccccc4)c3CO2)nc1 (stereo unspecified),-26.66

row,Structure (SMILES),Percent Effect [%]
1,CCn1nc(C)c(C(C)NC(=O)c2cccc(NCC(=O)O)c2)c1C (stereo unspecified),-10.01
2,Cc1cccc(CN2CCc3[nH]nc(C(=O)N(C)C)c3C2)n1.O=C(O)C(F)(F)F,-6.855
3,CC(C)c1nc(CN(C)C2CCN(Cc3nc(C4CC4)no3)C2)no1 (stereo unspecified),-21.22
4,CN(C)S(=O)(=O)N1C[C@@H](Oc2ccccn2)[C@H]2OCCC[C@H]21.O=C(O)C(F)(F)F,-0.1257
5,Cc1ccccc1-n1ncc(C(=O)N2CCCC2c2cnn(C)c2)c1C (stereo unspecified),-2.042
6,Cn1cccc1C(=O)N1CCCCC12CC(=O)N(c1cccnc1)C2.O=C(O)C(F)(F)F (stereo unspecified),-1.407
7,Cc1nn(C)c(C)c1CCC(=O)NCC1(C(N)=O)CCOCC1,112
8,CN(Cc1ccc(F)cc1)C(=O)CN1CCOC(Cn2cncn2)C1 (stereo unspecified),-5.304
9,Cc1ccc(NC(=O)CCc2ccco2)cc1N1CCOC1=O,-14.01
10,Cc1nc(CN2C[C@@H]3CN(c4ncccn4)C[C@@H]3C2=O)cs1.O=C(O)C(F)(F)F,2.706
11,CNC(=O)COc1ccccc1CNCc1c(C)noc1C,-55.32
12,O=C(CCNS(=O)(=O)c1ccc2c(c1)CCCC2)NCc1ccoc1,1.514
13,CCOC1CC2(CCN(CCO)CC2)c2ccc(C)cc21 (stereo unspecified),12.38
14,Cc1ccc(Cl)cc1N1CCC(CNC(=O)CCn2ccnn2)C1 (stereo unspecified),3.758
15,CC(C)n1cc(CN2CCCN(C(=O)CN3CCCC3=O)CC2)cn1,122.9
16,CC(=O)N1CCN(c2ccccc2CNc2ccc3[nH]ncc3c2)CC1,-1.242
17,O=C(NCCN1CCCC1)c1ccc2c(-c3nccs3)noc2c1,3.961
18,Cc1nc(O)cc(C2CCN(Cc3ccc(F)c(F)c3)C2)n1.O=C(O)CC(O)(CC(=O)O)C(=O)O (stereo unspecified),92.59
19,COC(C(=O)NCc1c(C)nc2cc(=O)[nH]n2c1C)c1ccccc1 (stereo unspecified),-2.131
20,CCn1c(CN(C)C(=O)c2ccc(O)nc2)nc2ccccc21,-29.68
21,CCNc1nc2c(s1)C(=O)CN(C(=O)NCc1ccccc1)C2,105.7
22,CS(=O)(=O)c1snnc1C1CCN(Cc2cccc(O)c2)CC1,145.1
23,O=C1CO[C@H]2CN(Cc3ccc(F)c(F)c3)C[C@H]2N1,-16.97
24,COCCN1CCC(c2cncc(N(C)C)n2)CC1,88.64
25,Cn1cc(C(=O)N2CC[C@@]3(O)CCN(C(=O)C4CCC4)C[C@H]3C2)cn1,-11.15
26,C=C(C)CNc1nc(CS(=O)(=O)c2ccccc2)cs1,-10.96

row,Structure (SMILES),Percent Effect [%]
1,CN1CCN(C(=O)N2CCCC2)Cc2cccnc21,-1.039
2,c1ccc(CCN2CCOC(Cn3cccn3)C2)nc1 (stereo unspecified),5.708
3,Cc1nc(N2CCCC2)nc(C)c1NC(=O)c1ccco1,8.53
4,COc1ncccc1C(=O)N1CCCC1c1nc(-c2ccccc2)no1 (stereo unspecified),-0.6104
5,COCCN1CCN(Cc2cccc(C(N)=O)c2)CC1C (stereo unspecified),5.406
6,CC(=O)Nc1nc2c(s1)C(C)(C)Nc1ccccc1S2,66.2
7,Cc1oncc1C(=O)N1CC[C@H]2[C@@H]1CCC(=O)N2CC1CCOCC1,95.19
8,O=C(COCC1CC1)Nc1ccn(Cc2cccc3cccnc23)n1,-5.086
9,COc1cc2[nH]c(=O)c(CN3CCC[C@H]3CO)cc2c(OC)c1OC,3.209
10,O=C(NCc1ccc(Br)cc1)NCC1CCOC1 (stereo unspecified),-13.61
11,O=c1nc(SCc2ccncc2)c2c(n1CCO)CCC2,3.515
12,COCCn1cc2c(n1)C(CNC(=O)c1cc(C)[nH]c1C)OCC2 (stereo unspecified),94.61
13,COc1ccc(-c2n[nH]c(C)c2CC(=O)NCC2CCCO2)cc1 (stereo unspecified),140.4
14,COc1ccc(CN2CC[C@H]3O[C@@H](C(=O)NCC4CC4)CC[C@H]32)cc1.O=C(O)C(F)(F)F,93.13
15,CCCc1cc(C(=O)N2C[C@H]3CCC[C@@]3(CO)C2)[nH]n1,14.56
16,COc1ccc(C)cc1CNC(=O)C1=NN(c2ccccc2)C(=O)CN1,14.16
17,Cc1ccc(CN(C)C(=O)C(C)n2ccnc2C(C)C)o1 (stereo unspecified),90.15
18,COc1ccc(S(=O)(=O)NCCC(O)c2cccs2)c(C)c1 (stereo unspecified),-2.091
19,O=C(CCN1CCOC(Cn2cccn2)C1)NC1CCCC1 (stereo unspecified),3.251
20,Cc1ccccc1C1(O)CCN(C(=O)CCc2cn3ccccc3n2)C1 (stereo unspecified),-1.584
21,CCC(CC)NC(=O)c1ccc2c(c1)C(c1nc[nH]n1)CN2S(C)(=O)=O (stereo unspecified),-0.8083
22,FC(F)(F)Oc1ccc(-c2noc([C@@H]3Cc4nc[nH]c4CN3)n2)cc1,-8.285
23,CCCNC(=O)c1cc2c(s1)CCN2c1ncccn1,122.6

# From ChEMBL document CHEMBL3988442, “University of Dundee, Small-Polar-MMV Screening Library” (2021)
